Test results from PubChem BioAssay (NCI).
This is part of a sample that, as a whole, favours compounds with a hit. Of some 83,000 tested, about 20% had one in any assay.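 Negative percent growth values reflect cell death: -40 means 40% of the cells present at the start died, and -100 means all died.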 Calls of active or inactive are those of the source. The calls were made as follows: active = growth percent below 10; inactive = the rest.

The compounds below were run on MDA-MB-435 melanoma (assay: NCI-60 one-dose screen, 48 h (100 = growth as untreated, 0 = no growth, -100 = all killed)). Conditions: 10 µM unless noted.
In the case of `CSc1nc(Nc2cccc(NC(=O)CCl)c2)c(C#N)c(-c2cccc([N+](=O)[O-])c2)n1`, the growth is reported as 45.3% (inactive).
For `CC(C)(C)c1cc(/C=N\NC(=O)/C=C/C=C/c2ccc3c(c2)OCO3)c(O)c(C(C)(C)C)c1`, the growth was 86.4% (inactive).
With `CCOc1cc2ncc(C#N)c(Nc3ccc(OCc4cccc(F)c4)c(Cl)c3)c2cc1NC(=O)CC1CCSS1` (configuration not stated) the growth was -26.4% (active).
With `COc1ccc(-c2cc(Nc3ccnc(N4CCOCC4)n3)on2)cc1` the growth was -30.2% (active).
In the case of `COC(=O)[C@]12CCC(C)(C)C[C@H]1[C@H]1C(=O)C[C@@H]3[C@@]4(C)c5c([nH]c6ccccc6c5=O)C(C)(C)[C@@H]4CC[C@@]3(C)[C@]1(C)CC2`, the growth is reported as 57.5% (inactive).
`CN(C)CCCNc1c2ccccc2nc2ccccc12` was tested, and the growth was 96.1% (inactive).
With `O=C1NC(=S)N[C@H]1CC(=O)n1cnc2ccccc21` the growth was 105% (inactive).
`Cc1ccc2oc(=O)cc(C3c4ccc([nH]4)C(c4cc(=O)oc5ccc(C)cc45)c4ccc([nH]4)C(c4cc(=O)oc5ccc(C)cc45)c4ccc([nH]4)C(c4cc(=O)oc5ccc(C)cc45)c4ccc3[nH]4)c2c1` (configuration not stated) was tested, and the growth was -76.1% (active).
With `CSc1ccc(-c2n[nH]nc2-c2cc3ccccc3s2)cc1` the growth was -19% (active).
With `COC(=O)c1ccc(NC(=O)c2ccc(-c3cccc([N+](=O)[O-])c3)o2)cc1` the growth was 101% (inactive).
With `O=C(N=Nc1c(O)[nH]c2ccccc12)c1cc(-c2ccccc2)on1` the growth was 110% (inactive).
For `Cc1cc(N2CCCCC2)nc(NC2CCCC(Nc3ccnc4cc(Cl)ccc34)C2)n1` (configuration not stated), the growth was -92% (active).
